Assay outcomes: PubChem, National Center for Advancing Translational Sciences (NCATS)
SNCA viab count – GF-AFC viability counterscreen for inhibitors of alpha-synuclein gene (SNCA) expression. HEK-293-SNCA-luc viability, GF-AFC fluorescence, 24 h. AID 1671193, 2021. Potency, µM (titrated, usually from 57.1 µM), without a hit: at the top dose activity change, negative = cytotoxicity, most hits filed as cytotoxic. 150,000 tested, 0.12% active;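 further: 0% = DMSO-treated cells and -100% = medium-only wells without cells; nearly all actives have a fitted effect of over 30% in size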
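Cytotoxicity counterscreen: after 24 h compound treatment of genome-edited SNCA-luciferase HEK-293 cells, live-cell protease substrate GF-AFC read by fluorescence after 30 min; activity scaled between DMSO (0%) and medium-only (-100%), curves Hill-fitted.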
FLuc inh-1 – Firefly luciferase inhibition profiling of diverse chemical library using quantitative high-throughput screening; purified P. pyralis luciferase, luminescence, biochemical; 76,000 tested, 2.5% active; AID 1347043, 2019; Potency, µM (top dose mostly 115 µM), usual class: inhibitors; further: on the % scale 0 is the no-effect control and ±100 the full control effect; nearly all actives have a fitted effect of over 65% in size
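FLuc 10nM, D-luciferin 10uM, ATP 10uM, Mg acetate 10mM, Tris acetate pH 7.5, Tween/BSA; cpd qHTS; enzyme added last; CCD luminescence.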
HEK293 tox – Cytotoxic Profiling in HEK 293 Cell Line of Diverse Libraries Using Quantitative High-Throughput Screening; HEK 293 viability, ATP luminescence (CellTiter-Glo), 48-72 h; Potency, µM (top dose mostly 115 µM), inactives show top-dose activity change, negative = cytotoxicity, usual class: inhibitors; 94,000 tested, 6.6% active; AID 1345083, 2018; further: on the % scale 0 is the no-effect control and ±100 the full control effect; nearly all actives have a fitted effect of over 60% in size
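CellTiter-Glo luminescence (cellular ATP) was read after 48 or 72 hr of compound exposure at 37 degree Celsius. Cells were HEK 293 plated at 250 cells/well.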
NIH3T3 tox – Cytotoxic Profiling in NIH 3T3 Cell Line of Diverse Libraries Using Quantitative High-Throughput Screening. Potency, µM (highest dose often 96.7 µM), inactives show at the highest dose activity change, negative = cytotoxicity, hits mostly inhibitors. AID 1345082, 2018. 94,000 tested, 4.3% active. NIH 3T3 viability, CellTiter-Glo ATP luminescence, 48-72 h; further: on the % scale 0 is the no-effect control and ±100 the full control effect; nearly all actives have a fitted effect of over 55% in size
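Viability of NIH 3T3 cells after 48 or 72 hr compound treatment at 37 °C was assessed by CellTiter-Glo, with luminescence imaged following a 10 min room-temperature step.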
hNpr1 antagonist – Natriuretic polypeptide receptor (hNpr1) antagonism - Primary qHTS | Potency, µM (titrated, usually from 46.3 µM), for the others: at the highest dose activity change, negative = inhibition, most hits filed as inhibitors | HEK293 hNpr1 GloSensor cGMP, ANP-stimulated luminescence | 76,000 tested, 1.6% active | Atrial natriuretic peptide receptor 1 (Homo sapiens), P16066 | AID 1347048, 2019; calls by dose curve; further: on the % scale 0 is the no-effect control and ±100 the full control effect; nearly all actives have a fitted effect of over 60% in size
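Compound pre-incubated 30 min at room temperature on GloSensor-loaded HEK293 cells stably carrying hNpr1 and the pGS-40F cGMP biosensor. Stimulation uses hNppA at 0.1 nM final; luminescence is taken at baseline and 20 min post-agonist.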
SNCA expr inh – Primary qHTS assay for inhibitors of alpha-synuclein gene (SNCA) expression; HEK-293 SNCA-luciferase knock-in, luminescence, 24 h; Potency, µM (highest dose often 57.2 µM), for the others: at the highest dose activity change, negative = inhibition, hits mostly inhibitors; 140,000 tested, 0.17% active;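 further: plate controls were DMSO cells for no effect and cell-free wells for full effect; nearly all actives have a fitted effect of over 45% in size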
FLuc SDR -ATP – Firefly luciferase (FLuc-C-HiBiT) SDR gain of signal screen - without ATP. 1,300 tested, 7.8% active. Purified FLuc-C-HiBiT, Nano-Glo HiBiT luminescence, no ATP. shares compounds with FLuc inh-1. Potency, µM (doses to about 32.7 µM), for inactives: at the top dose activation (signal gain), most hits filed as activators. AID 1963318, 2024; further: nearly all actives have a fitted effect of over 55% in size
FLuc SDR ATP – Firefly luciferase (FLuc-C-HiBiT) SDR gain of signal screen - plus ATP; AID 1963319, 2024; 1,300 tested, 8.7% active; purified FLuc-C-HiBiT + ATP, HiBiT complementation luminescence; shares compounds with FLuc inh-1; Potency, µM (highest dose often 32.7 µM), for the others: top-dose activation (gain of signal), most hits filed as activators;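 further: signal reports ligand binding via conformational change of the enzyme rather than luciferase catalysis; % of control where 0% means no effect; nearly all actives have a fitted effect of over 55% in size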
FLuc inh-2 – Firefly luciferase (FLuc-C-HiBiT) enzymatic inhibition screen - Functional assay. shares compounds with FLuc inh-1. purified FLuc-C-HiBiT enzyme, luciferin luminescence. Potency, µM (top dose mostly 32.7 µM), for the others: at the highest dose activity change, negative = inhibition, usual class: inhibitors. 1,300 tested, 42% active. AID 1963320, 2024; further: on the % scale 0 is the no-effect control and ±100 the full control effect; nearly all actives have a fitted effect of over 70% in size
Numbers without * were called inactive; i = inactive; ? = inconclusive; / = no result shown; [ ] = remark or other dose. Shown are actives, neighbours in structure and some others; about 7.4% of the full set was active somewhere. Unless noted, the call rests on the fitted dose curve; in most records, active means well fitted curve in the direction sought with a large enough effect; inconclusive means small, poorly fitted or top-dose-only effect, or another doubt; inactive means no such curve, though single readings can be large; an effect the other way counts as inactive or inconclusive. Potency means the concentration at half of the fitted maximal effect.

SMILES | SNCA viab count | FLuc inh-1 | HEK293 tox | NIH3T3 tox | hNpr1 antagonist | SNCA expr inh | FLuc SDR -ATP | FLuc SDR ATP | FLuc inh-2
Cc1ccccc1CN1C[C@@H]2C[C@H]1C(=O)N(C)c1ccccc1O2 | 3%[87.6 µM] | i | -18%[172 µM] | -10%[138 µM] | 5%[70.6 µM] | 5%[87.6 µM] | / | / | /
CCN1C(=O)C2CC3(CCN(C(=O)c4n[nH]c(=O)c5ccccc45)CC3)CN2C1=O (stereo not given) | 7% | i | ? | -5% | -1% | -3% | / | / | /
CCCc1nnc(C[C@@H]2C[C@@H](C(C)C)[C@H](CO)C=C2C)o1 | -15%[87.6 µM] | i | ? | ? | 0%[70.6 µM] | 4%[87.6 µM] | / | / | /
NC(=O)Cc1c[nH]c2ncc(-c3cccc(O)c3)cc12 | -4%[87.6 µM] | ? | 4%[230 µM] | ? | -2%[70.6 µM] | -23%[87.6 µM] | / | / | /
COc1ccc(C(=O)N2CCC(c3nn(-c4ccc(Cl)cc4)c(=O)[nH]3)CC2)cc1 | 11% | i | ? | ? | -13% | -18% | / | / | /
OC1CN(Cc2ccc(-c3cnc4c(OCc5ccccc5)nccn34)cc2)C1 | -10%[87.6 µM] | 5µM* | ? | 89µM* | -27%[70.6 µM] | 70%[87.6 µM] | 26%[49.3 µM] | ? | ?
Cc1ccc(-n2nc(C)c([C@H]3C=C[C@@H](O)C3)c2C)cc1Cl | -12%[87.6 µM] | 1.1µM* | ? | ? | 18µM* | -3%[87.6 µM] | 25%[49.3 µM] | ? | 13µM*
COCCC(=O)N1CCC2(CC1)CC(N(C(=O)c1ccccc1)C1CC1)CCO2 (stereo not given) | 2% | i | -4% | 2% | 5% | -1% | / | / | /
O=C1c2cnc(-c3cc4ccccc4o3)nc2OCCN1Cc1ccccc1 | -8%[87.6 µM] | 0.1µM* | ? | ? | 8.9µM* | -39%[87.6 µM] | ? | ? | 1.6µM*
Cc1ccccc1C(=O)N(C)C(C)c1cccs1 (stereo not given) | -10%[87.6 µM] | i | ? | -23%[138 µM] | 8%[70.6 µM] | -25%[87.6 µM] | / | / | /
Cc1ccc(Cl)cc1-n1ncc2c(NC3CCCCCC3)ncnc21 | ? | / | / | / | / | -11% | / | / | /
Cn1ccnc1C(O)c1cc2n(n1)CCN(c1ncnc3nc[nH]c13)C2 (stereo not given) | -4% | i | 1% | -5% | 0% | ? | 13% | 8% | 2%
Cc1ccc(NCc2nc3ccccc3n2CCOc2ccccc2)cc1 | -12% | / | / | / | / | 147% | 22% | 15% | ?
Cc1ccc(-n2ncc3c(N4CCCC(C)C4)ncnc32)c(C)c1 (stereo not given) | / | / | / | / | / | / | 29% | 20% | 11µM*
O=C(Nc1cccc(-c2ccc(N3CCOCC3)nn2)c1)Nc1cccc(C(F)(F)F)c1 | ? | 1.8µM* | 28µM* | ? | 11µM* | -42% | ? | 18% | 5µM*
COc1ccc(-c2cc3c(=O)n(CCNC(=O)c4cccc(N(C)C)c4)ccn3n2)cc1 | ? | 3.5µM* | ? | -12% | -28% | 46% | 28% | ? | ?
O=C1NCCCCCCN(C(=O)Nc2ccc3c(c2)OCCO3)[C@H]2CCCC[C@@H]12 | ? | 4.5µM* | 0% | -12% | ? | 30% | 27% | ? | 8.8µM*
CC1CCCN(C(=O)c2cc3ccc4cccnc4c3[nH]2)C1 (stereo not given) | ? | / | / | / | / | 2.2µM* | 3.9µM* | 2.5µM* | 0.56µM*
CN(C)c1cccc(C(=O)NC2CCCN(c3cc(-c4ccc(Cl)cc4)[nH]n3)C2)c1 (stereo not given) | ? | ? | ? | ? | -19% | 2% | / | / | /
COc1cccc(-c2ncc3c(n2)OCCN(c2ccccc2)C3=O)c1 | -8%[87.6 µM] | 0.4µM* | 10µM* | 8.9µM* | 8.9µM* | ? | 3.2µM* | ? | 1.8µM*
c1ccc(Nc2cc3c(cn2)CN(Cc2cnc[nH]2)CCN3)cc1 | -8%[87.6 µM] | ? | ? | ? | -2%[70.6 µM] | 44%[87.6 µM] | / | / | /
Cc1cn2nc(C(=O)Nc3ccc4c(c3)OCCO4)cc2c(N(C)Cc2ccccc2)n1 | -15% | 10µM* | -24% | ? | -1% | -7% | 24% | 20% | ?
O=C(NCC1CCCN(C(=O)N2CCCC2)C1)c1ccc(-c2ccccc2)cc1 (stereo not given) | -10% | 7.9µM* | ? | ? | -2% | -6% | 19% | 11% | ?
CCCCN(C)S(=O)(=O)c1ccc(C(=O)Nc2ccc(-c3nc4ccc(C)cc4s3)cc2)cc1 | 9% | / | / | / | / | 77% | 16% | 12% | -15%
CN(C)c1cccc(NC(=O)Cc2c[nH]c3ncc(-c4ccccc4)cc23)c1 | -21%[87.6 µM] | i | ? | ? | ? | ? | / | / | /
O=C(C1CCCN([S+](=O)([O-])c2cccs2)C1)N1CCC(c2nc3ccncc3[nH]2)C1 (stereo not given) | -5% | / | i | -8% | / | -17% | / | / | /
O=C(COc1ccccc1)Nc1ccc2c(N3CCOCC3)ncnc2c1 | -10% | i | ? | ? | -4% | -10% | / | / | /
CN(C)[C@@H]1CO[C@H](CNC(=O)c2cccs2)[C@H]1O | 2%[87.6 µM] | i | 1%[230 µM] | 0%[230 µM] | 0%[70.6 µM] | 3%[87.6 µM] | / | / | /
CC(C)c1ccc(S(=O)(=O)N2C[C@@H](F)C[C@H]2C(=O)N2CCc3ccccc3C2)cc1 | 9% | i | ? | -19% | 8% | -13% | / | / | /
